Compound activity from PubChem.
Most compounds without a hit are left out; they make up all but 5% or so of the library.
HCMV inh: qHTS Assay for inhibitors of the human cytomegalovirus (HCMV). HFF cells, HCMV-luciferase reporter, 72 h; active compounds read low. activity change, negative = inhibition, % at 57.5 µM. 4.5% of 410,000 active; in the data active = activity change below about -60%; inconclusive = no clear call, values can overlap the other calls; inactive = above about -39%
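Steps: HFFs plated, 16 h 37C; compounds added; HCMV-luciferase added to MOI 1 PFU/cell; 72 h 37C; OneGlo reagent, 5 min room temperature; luminescence read, normalized to controls.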
VACV Venus inh: qHTS for Stage-Specific Inhibitors of Vaccinia Orthopoxvirus: Venus Reporter Primary qHTS; Vaccinia virus Venus reporter expression, fluorescence; Potency, µM (highest dose often 36.5 µM), hits mostly inhibitors; 0.46% of 330,000 active; AID 720580, 2013; calls by dose curve; tested in A549 cells; also: nearly all actives have a fitted effect of over 30% in size
Tb PYK inh: qHTS of Trypanosoma Brucei Inhibitors; 0.12% of 410,000 active; Potency, µM (doses to about 76.8 µM), hits mostly inhibitors; TbPYK enzyme, Kinase-Glo Plus ATP luminescence, 45 min; pyruvate kinase (Trypanosoma brucei), Q57TT1; AID 624173, 2012; also: nearly all actives have a fitted effect of over 50% in size
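T. brucei PYK with substrate was exposed to pin-transferred compounds across a concentration series, then started with 130 uM ADP (final). After 45 min at room temperature, Kinase-Glo Plus luminescence was read, normalized and curve-fitted.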
VACV mCherry inh: qHTS for Stage-Specific Inhibitors of Vaccinia Orthopoxvirus: mCherry Reporter Primary qHTS. 0.63% of 310,000 active. Vaccinia virus mCherry reporter infection, fluorescence. Potency, µM (top dose mostly 36.5 µM), actives largely listed as inhibitors; calls by dose curve; tested in A549 cells; also: nearly all actives have a fitted effect of over 35% in size
LmPK inh: qHTS Assay for Inhibitors of Leishmania Mexicana Pyruvate Kinase (LmPK) | Q27686 | purified LmPK, Kinase-Glo ATP luminescence, 1 h | Potency, µM (doses to about 57.5 µM), most hits filed as inhibitors | 0.37% of 290,000 active
Target sequence (Q27686 whole entry, looked up): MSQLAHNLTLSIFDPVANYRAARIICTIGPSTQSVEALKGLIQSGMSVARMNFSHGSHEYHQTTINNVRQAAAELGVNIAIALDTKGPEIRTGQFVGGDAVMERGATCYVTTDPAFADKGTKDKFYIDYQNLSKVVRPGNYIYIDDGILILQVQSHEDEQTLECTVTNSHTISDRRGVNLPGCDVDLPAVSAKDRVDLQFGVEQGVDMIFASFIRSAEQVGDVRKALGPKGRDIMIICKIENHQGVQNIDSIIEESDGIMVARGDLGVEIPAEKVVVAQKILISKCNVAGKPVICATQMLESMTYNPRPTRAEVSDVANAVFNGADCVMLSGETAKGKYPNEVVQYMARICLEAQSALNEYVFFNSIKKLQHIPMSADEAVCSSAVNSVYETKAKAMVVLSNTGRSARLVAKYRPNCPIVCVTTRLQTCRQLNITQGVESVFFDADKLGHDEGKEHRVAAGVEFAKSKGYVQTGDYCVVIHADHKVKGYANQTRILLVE
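0.1 nM LmPK, 0.5 mM PEP, 0.1 mM ADP; 50 mM imidazole pH 7.2, 7 mM MgCl2, 50 mM KCl; 1 h RT. Kinase-Glo luminescence readout, normalized to no-enzyme (full inhibition) and uninhibited wells.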
A number is an active result; i = inactive; ? = inconclusive; nt = no result shown; [ ] = another dose, or the depositor's remark. Unless noted, calls follow the shape of the dose curve; as a rule, active = well fitted curve in the direction sought with a large enough effect; inconclusive = small, poorly fitted or top-dose-only effect, or another doubt; inactive = no such curve, though single readings can be large; an effect the other way counts as inactive or inconclusive.

SMILES	HCMV inh	VACV Venus inh	Tb PYK inh	VACV mCherry inh	LmPK inh
COc1cccc2cc(C(=O)c3ccccc3)oc12	i	i	i	i	i
Cc1ccc(SCCC(=O)NCc2ccncc2)cc1	i	i	i	i	i
CCO/N=C(\N)c1[nH]ncc1Br	i	nt	i	nt	i
O=C(CN1CCCCCC1)Nc1cccc2c1OCO2	i	i	i	i	i
CSc1nc(O)c(C(c2ccc(O)cc2)c2c(O)nc(SC)[nH]c2=O)c(=O)[nH]1	-69	nt	?	nt	i
N#C/C(N=Nc1ccccc1O)=N\Nc1ccccc1O	-99	?	?	?	nt
CC(Oc1ccc(Cl)cc1Cl)C(=O)Nc1ccc2oc(-c3ccncc3)nc2c1 (stereo not given)	-73.6	nt	i	nt	i
O=c1c2ccccc2nc(/C=C/c2ccccc2O)n1-c1ccc(Br)cc1	-63	?	i	i	nt
Cc1cccn2c(=O)cc(COc3cccc(NC(=O)c4ccccc4F)c3)nc12	-90.9	i	i	i	nt
COc1ccc(S(=O)(=O)c2nnn(-c3ccc(C)c(Cl)c3)c2C)cc1	i	i	i	i	nt
CC(C)(C)c1ccc(-c2nnc(-c3ccccc3NC(=O)c3ccc(F)cc3F)o2)cc1	i	i	i	i	nt
CCN(CCCNC(=O)c1cc2c(=O)[nH]c3ccccc3c2s1)c1ccccc1	-81	i[7.34 µM]	i	i[7.34 µM]	nt
CC(C)n1cc(/C=C/c2cc[n+](C)cc2)c2ccccc21	-95.3	i	i	?	i
O=C(CNc1cccc(C(F)(F)F)c1)N/N=C/c1cn(-c2ccccc2)nc1-c1ccccc1	i	?	i	?	i
O=C(Nc1ccc(-c2nc3ncccc3o2)cc1)c1ccc([N+](=O)[O-])o1	-75.6	i	i	i	i
O=C(Nc1cc(C(F)(F)F)ccc1Cl)c1cc(-c2ccc3c(c2)OCCO3)on1	i	i	i	i	nt
CCc1nc(N=C(N)N)nc2ccccc12	-82	nt	nt	nt	i
COc1cc2c(c(OC)c1O)-c1ccc(OC)c(=O)cc1C(NC(=O)C(F)(F)F)CC2 (stereo not given)	-90.3	?	i	i	nt
Cc1cc(C)cc(C(=O)N(C)C2CCCN(Cc3ccccc3F)C2)c1 (stereo not given)	i	nt	i	nt	i
CSc1ccc(S(=O)(=O)NCC(=O)OCC(=O)NCc2ccco2)cc1[N+](=O)[O-]	i	i	i	i	nt
CC(C)c1nc(NCc2ccccc2)c(C#N)c2c1CCCC2	i	i	i	i	i
S=C(Nc1ccccc1)c1ccccn1	i	i	i	nt	?
O=C(c1ccc([N+](=O)[O-])cc1[N+](=O)[O-])N1CCc2ccccc21	i	?	i	2.24µM	i
O=C1NC(=S)N/C1=C/c1cc2c(cc1[N+](=O)[O-])OCO2	-80	i	i	i	i
COc1ccc(NC(=O)C(Cc2ccccc2)NS(=O)(=O)c2ccc3c(c2)CCC(=O)N3)c(OC)c1 (stereo not given)	-102	i	i	i	nt
SMILES	HCMV inh	VACV Venus inh	Tb PYK inh	VACV mCherry inh	LmPK inh
CSCCC(NC(=O)c1ccccc1)C(=O)NNC(=O)c1ccccc1 (stereo not given)	-62	nt	i	nt	nt
C=CCn1cc(/C=C/c2cc[n+](C)cc2)c2ccccc21	-95.8	nt	i	nt	i
N#CC(C#N)=NNc1ccc(-n2ccc(C(F)(F)F)n2)cc1	-97	?	i	?	i
Cc1cc(C(=O)NCC2CCC3(CCN(Cc4cccc(F)c4F)CC3)O2)n(C)n1 (stereo not given)	nt	i	nt	i	nt
O=CN1N=C(c2ccccc2)CC1c1ccccc1[N+](=O)[O-] (stereo not given)	i	i	i	i	i
O=C(CCC(=O)NC1CCN(Cc2ccccc2)CC1)NCc1ccco1	i	nt	i	nt	i
Cc1[nH]c2ccccc2c1/C=N/NC(=O)c1cccc(F)c1	i	nt	i	nt	i
Cc1ccc(C2=NN(C(=O)c3cccs3)C(c3ccccc3O)C2)cc1 (stereo not given)	-61	i	i	i	i
COC(=O)N/N=C/c1ccc(-c2cc(Cl)ccc2Cl)o1	i	i	i	i	i
